Measured values taken from PubChem BioAssay AID1159580 (chemical genetic matrix, 2015).
The whole screen tested about 5,500 compounds, of which about 2,000 (36%) were called active. Inconclusive results (about 18%) are left out. Cut-off read from the data, not from the text of the source: active = normalized growth mostly below about 0.91 (no sharp cut-off); inconclusive = no clear call, values can overlap the other calls; inactive = mostly above about 0.92. The list shows a part of the results.

Assay: chemical genetic growth profiling, strain panel (AID 1159580);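 note: tested at 20 µM; growth read once vehicle control cultures reached saturation at 30 °C; 1 = growth at the plate median or of vehicle wells; lower values mean less growth of the strain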
Details: S. cerevisiae deletion strains, growth OD

Measured: normalized growth

CC(=O)c1ccc(O)c(CC=C(C)C)c1
inactive: locus YAL021C, strain ccr4, hits give low values 1 | locus YAL026C, strain drs2, hits give low values 0.952 | locus YAL030W, strain snc1, hits give low values 0.972 | locus YBL061C, strain skt5, hits give low values 0.956 | locus YBR009C, strain hhf1, hits give low values 0.933 | locus YBR021W, strain FUR4, hits give low values 0.954 | locus YBR023C, strain chs3, hits give low values 0.964 | locus YBR171W, strain sec66, hits give low values 0.949 | locus YBR229C, strain ROT2, hits give low values 0.983 | locus YBR231C, strain swc5, hits give low values 0.929 | locus YBR279W, strain paf1, hits give low values 0.977 | locus YCL011C, strain gbp2, hits give low values 0.959 | locus YCL016C, strain dcc1, hits give low values 0.999 | locus YCL029C, strain bik1, hits give low values 0.967 | locus YCL061C, strain MRC1, hits give low values 0.965 | locus YCL069W, strain vba3, hits give low values 0.971 | locus YCR088W, strain abp1, hits give low values 0.968 | locus YDL005C, strain med2, hits give low values 0.952 | locus YDL035C, strain GPR1, hits give low values 0.956 | locus YDL040C, strain nat1, hits give low values 0.97 | locus YDL074C, strain BRE1, hits give low values 0.867 | locus YDL101C, strain DUN1, hits give low values 0.963 | locus YDL134C, strain PPH21, hits give low values 0.984 | locus YDL185W, strain tfp1, hits give low values 0.922 | locus YDL192W, strain arf1, hits give low values 0.942 | locus YDR001C, strain nth1, hits give low values 0.966 | locus YDR069C, strain doa4, hits give low values 0.951 | locus YDR101C, strain arx1, hits give low values 0.968 | locus YDR137W, strain rgp1, hits give low values 0.983 | locus YDR159W, strain sac3, hits give low values 0.896 | locus YDR162C, strain NBP2, hits give low values 0.963 | locus YDR195W, strain ref2 0.975 | locus YDR297W, strain sur2, hits give low values 0.933 | locus YDR318W, strain mcm21, hits give low values 0.958 | locus YDR334W, strain swr1, hits give low values 0.966 | locus YDR335W, strain msn5, hits give low values 0.994 | locus YDR388W, hits give low values 0.967 | locus YDR392W, strain spt3, hits give low values 0.929 | locus YDR502C, strain sam2, hits give low values 0.938 | locus YEL003W, strain gim4, hits give low values 0.928 | locus YEL037C, strain rad23, hits give low values 0.964 | locus YEL061C, strain CIN8 (second series), hits give low values 0.965 | locus YEL061C, strain CIN8, hits give low values 0.982 | locus YER015W, strain faa2, hits give low values 0.971 | locus YER016W, strain bim1, hits give low values 0.975 | locus YER110C, hits give low values 0.965 | locus YER111C, strain swi4, hits give low values 0.974 | locus YER155C, strain BEM2 (second series), hits give low values 0.958 | locus YER155C, strain BEM2, hits give low values 0.986 | locus YER167W, strain BCK2, hits give low values 0.904 | locus YFR010W, strain ubp6, hits give low values 0.952 | locus YGL078C, strain dbp3, hits give low values 0.961 | locus YGL086W, strain mad1, hits give low values 0.972 | locus YGL167C, strain pmr1, hits give low values 0.962 | locus YGL173C, strain kem1, hits give low values 0.949 | locus YGL227W, strain vid30, hits give low values 0.961 | locus YGL240W, strain doc1, hits give low values 0.894 | locus YGL248W, strain PDE1, hits give low values 0.961 | locus YGR078C, strain PAC10, hits give low values 0.936 | locus YGR135W, strain pre9, hits give low values 0.934 | locus YGR229C, strain SMI1, hits give low values 0.84 | locus YHR013C, strain ard1, hits give low values 0.991 | locus YHR027C, strain rpn1, hits give low values 0.971 | locus YHR030C, strain SLT2, hits give low values 0.976 | locus YHR079C, strain IRE1 (second series), hits give low values 0.959 | locus YHR094C, strain hxt1, hits give low values 0.967 | locus YHR129C, strain ARP1, hits give low values 0.967 | locus YHR142W, strain chs7, hits give low values 0.926 | locus YHR200W, strain rpn10, hits give low values 0.971 | locus YIL066C, strain RNR3, hits give low values 0.945 | locus YIL073C, strain SPO22, hits give low values 0.955 | locus YIR030C, strain dcg1, hits give low values 0.965 | locus YJL092W, strain hpr5, hits give low values 0.97 | locus YJL095W, strain BCK1 (second series), hits give low values 0.964 | locus YJL095W, strain BCK1, hits give low values 0.956 | locus YJL115W, strain asf1, hits give low values 0.975 | locus YJL129C, strain trk1, hits give low values 0.946 | locus YJL134W, strain LCB3, hits give low values 0.974 | locus YJL154C, strain vps35, hits give low values 0.966 | locus YJL164C, strain tpk1, hits give low values 0.973 | locus YJL166W, strain qcr8, hits give low values 0.936 | locus YJL168C, strain set2, hits give low values 0.99 | locus YJL187C, strain SWE1 (second series), hits give low values 0.953 | locus YJL187C, strain SWE1, hits give low values 0.961 | locus YJR043C, strain POL32, hits give low values 0.876 | locus YJR075W, strain HOC1, hits give low values 0.947 | locus YKL009W, strain mrt4, hits give low values 0.939 | locus YKL068W, hits give low values 0.957 | locus YKL085W, strain MDH1 (second series), hits give low values 0.951 | locus YKL085W, strain MDH1, hits give low values 0.951 | locus YKL160W, strain elf1, hits give low values 0.982 | locus YKR026C, strain gcn3, hits give low values 0.962 | locus YKR091W, strain srl3, hits give low values 0.969 | locus YLL001W, strain dnm1, hits give low values 0.945 | locus YLL026W, hits give low values 0.973 | locus YLL041C, strain sdh2, hits give low values 0.965 | locus YLR027C, strain aat2, hits give low values 0.951 | locus YLR039C, strain RIC1, hits give low values 0.688 | locus YLR058C, strain SHM2, hits give low values 0.977 | locus YLR102C, strain apc9, hits give low values 0.969 | locus YLR258W, strain gsy2, hits give low values 0.963 | locus YLR262C, strain YPT6 (second series), hits give low values 0.968 | locus YLR262C, strain YPT6, hits give low values 0.801 | locus YLR268W, strain sec22, hits give low values 0.959 | locus YLR320W, strain mms22, hits give low values 0.933 | locus YLR330W, strain CHS5, hits give low values 0.974 | locus YLR342W, strain FKS1 (second series), hits give low values 0.95 | locus YLR342W, strain FKS1, hits give low values 0.963 | locus YLR357W, strain rsc2, hits give low values 0.967 | locus YLR370C, strain arc18, hits give low values 0.965 | locus YLR371W, strain rom2, hits give low values 0.978 | locus YLR384C, strain iki3, hits give low values 0.961 | locus YLR418C, strain cdc73, hits give low values 0.872 | locus YML016C, strain PPZ1, hits give low values 0.982 | locus YML032C, strain rad52, hits give low values 0.967 | locus YML120C, strain ndi1, hits give low values 0.966 | locus YML124C, strain tub3, hits give low values 0.96 | locus YMR058W, strain fet3, hits give low values 0.963 | locus YMR078C, strain ctf18, hits give low values 0.951 | locus YMR125W, strain sto1, hits give low values 1 | locus YMR129W, hits give low values 0.969 | locus YMR205C, strain PFK2, hits give low values 0.981 | locus YMR223W, strain ubp8, hits give low values 0.932 | locus YMR231W, strain pep5, hits give low values 0.972 | locus YMR263W, strain SAP30, hits give low values 0.949 | locus YMR307W, strain GAS1, hits give low values 0.923 | locus YNL067W, strain RPL9B, hits give low values 0.953 | locus YNL071W, strain lat1, hits give low values 0.957 | locus YNL153C, strain GIM3, hits give low values 0.969 | locus YNL209W, strain ssb2, hits give low values 0.997 | locus YNL233W, strain BNI4, hits give low values 0.929 | locus YNL250W, strain rad50, hits give low values 0.967 | locus YNL271C, strain bni1, hits give low values 0.957 | locus YNL298W, strain CLA4, hits give low values 0.977 | locus YNL307C, strain MCK1, hits give low values 0.952 | locus YNL322C, strain KRE1 (second series), hits give low values 0.959 | locus YNR049C, strain mso1, hits give low values 0.968 | locus YNR052C, strain pop2, hits give low values 0.983 | locus YOL006C, strain TOP1, hits give low values 0.587 | locus YOL012C, strain htz1 1.06 | locus YOL147C, strain pex11, hits give low values 0.977 | locus YOR001W, strain rrp6, hits give low values 0.922 | locus YOR061W, strain CKA2, hits give low values 0.989 | locus YOR069W, strain VPS5, hits give low values 0.981 | locus YOR070C, strain gyp1, hits give low values 0.979 | locus YOR080W, strain dia2, hits give low values 0.951 | locus YOR083W, strain WHI5, hits give low values 0.979 | locus YOR106W, strain vam3, hits give low values 0.938 | locus YOR136W, strain idh2, hits give low values 0.972 | locus YOR144C, strain elg1, hits give low values 0.979 | locus YOR184W, strain ser1, hits give low values 0.96 | locus YOR265W, strain rbl2, hits give low values 0.964 | locus YOR290C, strain snf2, hits give low values 0.976 | locus YOR316C, strain cot1, hits give low values 0.969 | locus YPL051W, strain arl3, hits give low values 0.916 | locus YPL078C, strain atp4, hits give low values 0.959 | locus YPL106C, strain sse1, hits give low values 0.969 | locus YPL240C, strain hsp82, hits give low values 0.979 | locus YPR119W, strain clb2, hits give low values 0.961 | locus YPR141C, strain kar3, hits give low values 0.964 | locus YPR163C, strain tif3, hits give low values 0.948 | locus YPR167C, strain met16, hits give low values 0.969 | strain wtn01, hits give low values 0.957
active: locus YGL253W, strain hxk2, hits give low values 0.884 | locus YGR252W, strain gcn5, hits give low values 0.749 | locus YKR001C, strain vps1, hits give low values 0.808 | locus YLR221C, strain rsa3, hits give low values 0.905 | locus YNL248C, strain rpa49, hits give low values 0.871 | locus YOR270C, strain vph1, hits give low values 0.737
